Source: PubChem BioAssay AID2156 (Johns Hopkins Ion Channel Center, 2009)
The campaign covered roughly 310,000 compounds. About 3,400 (1.1%) were called active. The sample as a whole holds a higher share of actives than the screen did. Values without a mark were called inactive.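 The calls were made as follows: active = fluorescence ratio B-score at most minus 3 library SDs, with starting brightness B-score within 2 library SDs (cut at about -5.5 in these data); inactive = the rest, inconclusive results apart.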

molecular target: Potassium voltage-gated channel subfamily KQT member 2 (Rattus norvegicus) (UniProt O88943); assay: KCNQ2 channel blockers in CHO-K1 cells – cell-based, FluxOR thallium flux, B-score, primary screen (AID 2156); details: 20 min, at 10 µM; stronger effect = lower value
Sequence (O88943 whole entry, looked up): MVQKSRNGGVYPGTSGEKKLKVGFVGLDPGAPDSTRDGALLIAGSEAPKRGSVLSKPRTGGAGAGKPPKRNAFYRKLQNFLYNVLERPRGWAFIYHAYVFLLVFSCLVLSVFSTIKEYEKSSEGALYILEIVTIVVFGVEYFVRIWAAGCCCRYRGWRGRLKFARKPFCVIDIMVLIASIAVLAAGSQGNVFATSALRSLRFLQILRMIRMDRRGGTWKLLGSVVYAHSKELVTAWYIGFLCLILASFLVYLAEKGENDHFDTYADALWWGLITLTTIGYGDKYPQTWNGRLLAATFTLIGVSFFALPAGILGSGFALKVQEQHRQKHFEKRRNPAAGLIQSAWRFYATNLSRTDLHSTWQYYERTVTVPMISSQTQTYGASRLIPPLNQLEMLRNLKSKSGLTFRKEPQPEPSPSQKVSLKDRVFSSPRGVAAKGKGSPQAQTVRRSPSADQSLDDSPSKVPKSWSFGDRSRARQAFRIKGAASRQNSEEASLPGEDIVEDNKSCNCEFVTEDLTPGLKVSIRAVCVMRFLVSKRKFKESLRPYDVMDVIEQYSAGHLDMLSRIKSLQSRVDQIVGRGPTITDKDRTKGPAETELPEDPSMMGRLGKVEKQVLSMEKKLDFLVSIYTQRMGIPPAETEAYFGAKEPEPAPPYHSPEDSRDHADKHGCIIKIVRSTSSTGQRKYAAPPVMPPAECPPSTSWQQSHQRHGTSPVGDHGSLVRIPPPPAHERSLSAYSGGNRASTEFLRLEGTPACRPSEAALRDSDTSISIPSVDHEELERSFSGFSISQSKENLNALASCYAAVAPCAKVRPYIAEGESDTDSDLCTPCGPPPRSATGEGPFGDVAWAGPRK

SMILES	B-score
O=C(Nc1cn(-c2ccccc2)nc1-c1ccccc1)c1ccccc1	-2.94
CS(=O)(=O)n1nc(-c2ccccc2)nc1NCc1ccco1	-0.02
COc1ccc(C(=O)OCC(=O)Nc2ccc3[nH]c(=O)[nH]c3c2)c(OC)c1OC	-0.64
CCOc1ccccc1-c1cc(C(=O)N2CCOCC2)c2ccccc2n1	inactive
Cc1ccc(S(=O)(=O)N2CCN(C(=O)c3ccccc3-c3nc4ccccc4s3)CC2)c(C)c1	-0.72
COCCNC(=O)COc1ccccc1C	-1.11
CCOc1ccc(N(CC(=O)NCC2CCCO2)S(=O)(=O)c2ccc(C)cc2)cc1 (configuration not stated)	-0.74
O=C(CCN1CCc2ccccc2C(O)(c2ccccc2)C1)c1ccc2c(c1)OCCO2 (configuration not stated)	-6.97 (active)
CC(C)[C@H](NC(=O)OCc1ccccc1)C(=O)OCc1ccccc1	-7.34 (active)
COc1ccc(NC(=O)CN(C)C(=O)Cc2coc3cc(C)c(C)cc23)cc1	-0.02
COc1ccc(CNC(=O)CNC(=O)c2sc3ccccc3c2Cl)cc1OC	inactive
Cc1c(CN2CC[C@@H](N3CCN(c4ccccn4)CC3)[C@H](O)C2)[nH]c2ccc(F)cc12	-0.01
CC1(C)O[C@@H]2CC3C4C[C@H](F)C5=CC(=O)C=CC5(C)C4C(O)CC3(C)[C@]2(C(=O)CO)O1 (some centres not stated)	inactive
O=C(Nc1ccc(S(=O)(=O)N2CCCCC2)cc1)C1CCN(C(=O)c2ccc(F)cc2)CC1	-0.91
CC1CN(C(=O)COC(=O)c2cccc(NS(=O)(=O)c3ccccc3)c2)CC(C)O1 (configuration not stated)	inactive
C=CCOc1ccc(/C=C/C(=O)OC(C)C(=O)Nc2ccc(NC(C)=O)cc2)cc1 (configuration not stated)	inactive
CC(OC(=O)C1CC(=O)N(Cc2ccccc2)C1)C(=O)Nc1ccccc1[N+](=O)[O-] (configuration not stated)	inactive
C=CC(COCc1ccccc1)N(Cc1ccccc1)S(=O)(=O)c1ccccc1Br (configuration not stated)	-5.61 (active)
Cc1ccc(C(C)C)cc1OCC(=O)Nc1ccccc1N1CCCC1	-8.31 (active)
COc1cccc(N2CC(NS(=O)(=O)c3cccs3)CC2=O)c1 (configuration not stated)	inactive
COC(OC)c1ccnc(SCc2ccccc2Cl)n1	-0.02
Cc1cc(Cl)c2oc(C(=O)NC(C)c3ccncn3)c(C)c2c1 (configuration not stated)	inactive
COc1ccc(-c2ccc3nnc(SCC(=O)Nc4ccc(NC(C)=O)cc4)n3n2)cc1	-0.47

SMILES	B-score
Cc1cc(C)c(S(=O)(=O)N2CCCC2CNC(=O)c2ccc3c(c2)OCO3)c(C)c1 (configuration not stated)	-3.59
N#Cc1cccc(OC(=O)c2ccc3c(=O)n4c(nc3c2)CCC4)c1	-0.01
Cc1cccc(OCC(=O)NCCCNC(=O)c2ccccn2)c1	-0.01
Cc1ccc(S(=O)(=O)N2CCC(C(=O)NCCC3=CCCCC3)CC2)cc1C	inactive
COc1ccc(CCNc2nc(-c3cccc(NC(C)=O)c3)cs2)cc1OC	-0.02
CCN(C(=O)COC(=O)c1sccc1C)c1c(N)n(Cc2ccccc2)c(=O)[nH]c1=O	inactive
CC[C@@]12C(=O)N(c3ccccc3)C(=O)N1[C@H](c1ccc(Br)cc1)[C@@H]1C(=O)N(C(C)(C)C)C(=O)[C@@H]12	inactive
CC(C)CC(N=C1NC(C)(C)Cc2ccccc21)C(=O)O (configuration not stated)	-0.08
Cc1ccc(S(=O)(=O)N2CCOCC2)cc1C(=O)NCc1ccc(F)cc1	inactive
CCOC(=O)c1sc(=S)n2c1[nH]c(=O)c1ccc(C(=O)OC)cc12	inactive
O=C(c1ccccc1)c1ccc(C(=O)N2CCN(c3ccccc3)CC2)cc1	-0.65
Cc1ccc(C(C)C)cc1OCCN1CCCC1	inactive
CC1=C(C(=O)Nc2ccccc2)C(c2cccs2)C(C#N)=C(SCC#N)N1 (configuration not stated)	-6.59 (active)
Cc1ccc(Cc2nnc(SCC(=O)Nc3ccccc3C)[nH]c2=O)cc1	inactive
Cc1c(C(=O)NCCCc2ccccc2)cccc1[N+](=O)[O-]	-1.07
Cc1ccc(Cl)cc1NC(=O)c1ccccn1	-3.49
Cc1ccc(SCC(=O)Nc2ccc3c(c2)OCCO3)cc1	inactive
O=C(COC(=O)c1cccs1)Nc1ccccc1Cl	-0.17
COc1ccccc1NC(=O)COC(=O)c1ccccc1SCC(=O)N1CCCC1	inactive
Cc1cccc(N2CCN(C(c3ccccc3)c3nnnn3CC3CCCO3)CC2)c1C (configuration not stated)	-1.18
CCN1CCN(c2c(Cl)cccc2NC(=O)c2ccc(Br)o2)CC1	-6.14 (active)
COc1cc(/C=C/C(=O)N2CCc3ccccc3C2)cc(OC)c1OC	inactive
CC(Oc1ccc(F)cc1)C(=O)Nc1ccccc1C(=O)NC1CC1 (configuration not stated)	-1.68

SMILES	B-score
CSc1ccc(S(=O)(=O)NCC(=O)OCC(=O)NC2(C#N)CCCCC2)cc1[N+](=O)[O-]	inactive
COC(=O)C1=C(C)N(C(C)c2ccccc2)C(=O)/C1=C\c1ccco1 (configuration not stated)	-8.53 (active)
O=C(OCC(=O)N(CCc1ccccc1)Cc1ccccc1)c1ccccc1[N+](=O)[O-]	-6.77 (active)
CCOc1ccc(NS(=O)(=O)c2ccc(C(=O)NC3CCN(Cc4ccccc4)CC3)cc2)cc1	inactive
COC(=O)CNC(=O)c1cc(-c2ccncc2)nc2ccccc12	-0.09
COCCn1c(SC(C)C(=O)NC2CC2)nnc1-c1cccc(C)c1 (configuration not stated)	inactive
O=C(NCc1ccccc1)C(c1ccco1)N(C(=O)c1csnn1)c1ccccc1F (configuration not stated)	-6.27 (active)
O=[N+]([O-])c1cc(Cl)cc(/C=N/NC(=S)Nc2cc(S(=O)(=O)N3CCOCC3)ccc2Cl)c1O	-8.14 (active)
COc1ccccc1-n1ccnc(SCC(=O)NC2CCCCC2)c1=O	inactive
CCc1ccc(C(=O)NC(=S)Nc2ccccc2N2CCOCC2)cc1	-5.43
O=[N+]([O-])c1cccc(Nc2c3ccccc3nc3ccccc23)c1	-5.7 (active)
CCOC(=O)c1c(NC(=O)C2(C)Cc3ccccc3C(=O)O2)sc2c1CCCC2 (configuration not stated)	-5.8 (active)
CCc1ccc(OCC(=O)NCC(c2ccc(Cl)cc2)N2CCCCC2)cc1 (configuration not stated)	-5.91 (active)
O=C1c2cccc(OCC(=O)N3N=C(c4cccs4)CC3c3ccc(F)cc3)c2CCN1Cc1ccccc1 (configuration not stated)	-5.75 (active)
CC(=O)c1c(-c2ccccc2)c2ccccc2[nH]c1=O	-0.37
COc1ccc(Cl)cc1NC(=O)c1cccc(N2C(=O)C3CC=CCC3C2=O)c1 (configuration not stated)	-0.4
CC(C)Nc1nnc(SCC(=O)/C=C2\N(C)c3ccccc3C2(C)C)s1	inactive
CCOc1ccc(NC(=O)COc2ccc(C(=O)NC3CCCc4ccccc43)cc2OC)cc1 (configuration not stated)	inactive
C=CCn1c(SCC(=O)NCC2CCCO2)nc2sc(C)c(C)c2c1=O (configuration not stated)	inactive
CC(C)(C)Oc1ncc(Br)c(OC(C)(C)C)n1	inactive
COc1ccc(Cc2nnc(SCC(=O)N(c3ccccc3)C(C)C)n(N)c2=O)cc1	-2.15
Cc1cccc(N(Cc2ccccc2)C(=O)c2cc(S(=O)(=O)N3CCOCC3)ccc2F)c1	inactive
CN(C)CCn1c2c(c(SCC(=O)Nc3ccccc3C(F)(F)F)nc1=O)CCCC2	-0.04

SMILES	B-score
CC(=O)c1c(C)[nH]c(C(=O)N2CCN(S(=O)(=O)c3ccc(F)c(F)c3)CC2)c1C	inactive
Cc1ccc(C(=O)CN2C(=O)NC3(CCc4ccccc43)C2=O)c(C)c1 (configuration not stated)	-1.41
Cc1ccc(C(=O)c2c(NC(=O)c3ccncc3)sc3c2CCCC3)cc1	-3.32
Cc1ccc(NC(=O)CSCC(=O)Nc2sccc2C#N)cc1	-0.08
CC1(c2cccc([N+](=O)[O-])c2)CC(C)(C)N(C(=O)c2ccccc2)c2ccccc21 (configuration not stated)	-7.53 (active)
CCCn1c(SCC(=O)Nc2cccc(C(=O)OCC)c2)nnc1-c1ccoc1C	-0.31
COc1cc(C(=O)NCC(=O)N2CC=C(c3ccccc3)CC2)cc(OC)c1OC	inactive
COc1ccccc1NC(=O)[C@H](COCc1ccccc1)NC(=O)OC(C)(C)C	-6.32 (active)
COc1ccc(NC(=O)CN(C)C(=O)/C=C/c2cn(Cc3ccccc3)nc2-c2cccnc2)cc1	-0.04
Cc1onc(-c2ccccc2Cl)c1C(=O)NCCn1ccc2ccccc21	-5.59 (active)
CCc1ccc(-c2cc(C(=O)NCc3ccco3)c3ccccc3n2)s1	-7.07 (active)
CC(Sc1nn(-c2ccc(Cl)cc2)c(=S)s1)C(=O)NCC1CCCO1 (configuration not stated)	-0.45
COc1ccc(C(=O)N(Cc2ccccc2)c2ccc(C)cc2)cc1S(=O)(=O)N1CCOCC1	-0.58
CCc1ccc(-c2nn(-c3ccccc3)cc2CSC(=N)N)cc1	-12.4 (active)
O=C(c1cccc(F)c1)N1CCN(c2ccc([N+](=O)[O-])c(N3CCCCC3)c2)CC1	-0.07
Cc1ccc(N2C(=O)CC(Nc3cccc4ccccc34)C2=O)cc1 (configuration not stated)	-1.06
NC(=O)c1ccsc1NC(=O)COC(=O)Cc1n[nH]c(=O)c2ccccc12	-1.74
Cc1ccc(NC(=O)C2CCCN2C(=O)OCc2ccccc2)cc1C (configuration not stated)	inactive
Clc1ccccc1CSc1nnc(-c2ccco2)c(-c2ccco2)n1	-9.12 (active)
Cc1ccc2nc(COc3ccc(N(C)S(=O)(=O)c4ccccc4)cc3)cc(=O)n2c1	inactive
CCOc1ccc(S(=O)(=O)Nc2cccc(C(=O)NCC3(N4CCCCC4)CCCCC3)c2)cc1	-0.94
Cn1nccc1C(=O)NC1CCCc2c1cnn2-c1ccccc1F (configuration not stated)	inactive
O=C(COC(=O)Cc1ccccc1F)NNC(=O)c1ccc(Cl)cc1	inactive
